Source: PubChem
TIM10 inh = inhibits growth of TIM10 yeast strain. inhibition, % at 10 µM. 1.4% of 330,000 active. S. cerevisiae TIM10 strain growth, BacTiter-Glo luminescence, 24 h;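 active means inhibition of 40% or more at the single tested concentration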;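 further: wild-type TIM10 isogenic control strain grown at permissive 25 °C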
Calb FLC = affects C. albicans growth with fluconazole; C. albicans CaCi-2 (fluconazole-resistant clinical isolate) + fluconazole, Alamar Blue growth, 48 h; growth inhibition, % (concentration not given with the values); 0.57% of 300,000 active; AID 1979;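 active means growth inhibition above about 58% in most replicates, limit read from the data, passing the limit was not always enough; inconclusive means exactly half the replicates above a set limit; inactive means most replicates below a set limit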;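 further: all wells also contain fluconazole at 8 µg/ml as a sub-toxic cotreatment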
tim10-1 inh = tim10-1 yeast growth inhibition. S. cerevisiae tim10-1 ts strain growth, BacTiter-Glo, 24 h. inhibition, % at 20 µM. 2.2% of 330,000 active. AID 463190;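 active means inhibition of at least 40%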;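 further: mutant grown at 25 °C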
tim23-1 inh = inhibits growth of tim23-1 mutant yeast; S. cerevisiae tim23-1 growth, BacTiter-Glo luminescence, 24 h; inhibition, % at 20 µM; 1.3% of 330,000 active; AID 463212;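 active means growth inhibition of the mutant yeast at or above 50%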;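 further: temperature-sensitive mutant grown at 25 °C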
SKKanGAS inh = SKKanGAS growth inhibition | S. pyogenes SKKanGAS, kanamycin growth, BacTiter-Glo, 6 h | inhibition, % at 7.5 µM | 1.3% of 300,000 active;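 active means mean replicate score, as percent of positive control median, at least 50; inconclusive means mean below 50 but one replicate at or above 50; inactive means mean and every replicate below 50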;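 further: strain carries kanamycin resistance gene driven by streptokinase promoter and grows in 40 µg/ml kanamycin; loss of luminescence reflects streptokinase promoter inhibition or plain growth inhibition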
PfHsp90 yeast 2 = inhibits growth of yeast expressing Plasmodium falciparum Hsp90; S. cerevisiae expressing PfHsp90, BacTiter-Glo ATP, 48 h; yeast lacking PDR1 and PDR3 efflux regulators; inhibition, % at 9.4 µM; 0.32% of 310,000 active; AID 504621;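 active means every replicate shows inhibition above about 80%, whatever the replicate mean, limit read from the data; inconclusive means mean inhibition reaches the set limit but some replicate falls short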
tim10-1 confirm = tim10-1 yeast growth inhibition, confirmed. 56% of 7,400 active. inhibition, % at 20 µM. S. cerevisiae tim10-1 ts strain growth, BacTiter-Glo, 24 h. shares compounds with tim10-1 inh;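 active means inhibition of yeast growth at or above a set limit in either of two repeat tests at 20 µM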;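 further: tim10-1 mutant grown at permissive 25 °C to find synthetic lethal compounds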
A number is an active result; i = inactive; ? = inconclusive; nt = no result given. Hits are enriched below; roughly 4.7% of the tested compounds scored in any of these assays.

SMILES	TIM10 inh	Calb FLC	tim10-1 inh	tim23-1 inh	SKKanGAS inh	PfHsp90 yeast 2	tim10-1 confirm
COc1ncccc1C(=O)N1CCCC(N2CCN(c3cccc(Cl)c3)CC2)C1 (stereo not given)	i	i	i	i	i	i	nt
CCCCN(C(=O)c1[nH]c(C)c(C(=O)OCC)c1C)c1c(N)n(CCCC)c(=O)[nH]c1=O	i	nt	i	i	i	i	nt
CC1(C)CC2CC(C)(CN2C(=O)C23CCC(C)(C(=O)C2)C3(C)C)C1 (stereo not given)	i	i	43	i	i	i	i
N/C(=N\OC(=O)c1cccc2ccccc12)c1cccnc1	i	i	62	i	i	i	65
O=C(NCCCSc1ccccc1)c1cc(Br)ccc1O	i	i	46	i	i	94	i
Cc1ccc(-c2cc(-c3ccccc3Cl)c(C#N)c(N)n2)o1	i	i	40.7	i	i	i	i
O=C(CSc1n[nH]c(-c2ccco2)n1)N1c2ccccc2Sc2ccccc21	i	i	46	i	i	nt	i
CC1(C)CC(NC(=O)c2sc3cc(Cl)ccc3c2Cl)CC(C)(C)N1	i	i	i	i	i	i	nt
O=C(Nc1ccc(Cl)cn1)c1ccccc1[N+](=O)[O-]	i	i	i	i	i	i	nt
Cn1ncc(Cl)c1C(=O)Nc1cc(C(F)(F)F)ccc1F	i	i	47.3	i	i	nt	i
O=C(Nc1ccc(S(=O)(=O)N2CCCCC2)cc1)c1ccc(F)cc1	i	i	49	i	i	i	48
C=C1CCC[C@]2(C)C[C@H]3OC(=O)C(CNCC(C)C)[C@H]3CC12 (stereo not given in full)	i	i	42	i	i	i	36
CCn1ccnc1CN(C)Cc1cn(-c2cc(C)ccc2C)nc1-c1ccccc1	i	i	41.5	i	i	i	i
O=C(ON=C1CCN(S(=O)(=O)c2ccccc2)CC1)c1ccccc1	i	i	58	i	i	nt	56
Cc1ccc(NC(=O)c2sc(N)nc2-c2ccccc2)cc1C	i	i	48.6	i	i	i	37.0
N#Cc1cc(C(=O)c2ccccc2OCC(=O)Nc2ccccc2Cl)cn(C2CCCCC2)c1=O	i	i	43	i	i	i	i
CCCCN1CC(=O)N2[C@H](c3ccc(OC)cc3)[C@@H]3C(=O)N(CC)C(=O)[C@@H]3[C@]2(Cc2ccccc2)C1=O	i	i	i	i	i	i	nt
O=C(Cn1nnc(-c2ccccc2)n1)NCC(=O)Nc1ccc(F)c(F)c1F	i	nt	i	i	nt	nt	nt
O=C(CCNC(=O)c1ccccc1Cl)NCCC1=CCCCC1	i	i	i	i	i	i	nt
COc1cc(NC(=O)CSc2nnnn2C2CCCC2)cc(OC)c1	i	i	97	i	i	i	i
Cc1ccccc1CSCCNC(=S)Nc1ccccc1	i	i	45	i	i	i	i
CCN(CC)CCN(C(=O)c1ccc2c(c1)CCCC2)c1nc2ccc(OC)cc2s1	i	i	52	i	i	i	36
COc1cc2c(cc1OC)CN(C1CCC(C)CC1)CC2 (stereo not given)	i	i	i	i	i	i	nt
CCOc1cc(/C=C2\C(=O)ON=C2c2ccccc2)cc(Br)c1O	i	i	45.2	i	i	i	30.1
COc1cc(Br)cc(/C=C/c2ccc3cccc(O)c3n2)c1O	i	i	49.2	i	101.5	i	37.8
SMILES	TIM10 inh	Calb FLC	tim10-1 inh	tim23-1 inh	SKKanGAS inh	PfHsp90 yeast 2	tim10-1 confirm
CCc1cc(-c2n[nH]c(=S)n2-c2cccc(C)c2)cs1	i	i	43	i	i	i	30
COC(=O)CSc1nnc([C@H](Cc2ccccc2)NC(=O)OC(C)(C)C)o1	i	i	i	i	i	i	nt
CSc1ccccc1NC(=S)N/N=C/c1cccn1Cc1cccc(C)c1	i	i	i	i	i	i	nt
CN(C)c1ccc(N2C(=NC(=O)c3ccccc3)SC3CS(=O)(=O)CC32)cc1 (stereo not given)	i	i	i	i	i	i	nt
C=C(C)COc1ccc(-c2[nH]ncc2-c2ccc(OC)c(OC)c2)c(O)c1	i	i	46	i	i	i	34
NNc1nc(Nc2ccccc2)nc(Nc2ccccc2)n1	i	i	50.5	i	52.3	i	42.3
CC(=O)C1C(c2cccc(F)c2)c2c(n[nH]c2C)CC1(C)O (stereo not given)	i	i	i	i	i	i	nt
N#CC(C#N)=C(N)Nc1cccc(Cl)c1	i	i	i	i	i	i	nt
CCOc1cc(/C=N/Nc2nc(Nc3ccccc3)nc(N3CCCCC3)n2)ccc1OCC(=O)O	i	i	i	i	i	i	nt
CC(C)=CCC/C(C)=C/CNC(=O)C[C@H]1C[C@H](C(=O)N2CCCCC2)[C@@]2(C)c3[nH]c4cc(CCC(=O)N(C)C)ccc4c3CCN2C1=O	i	nt	i	i	nt	i	nt
COc1ccc(-c2oc3ncnc(NCCCN(C)C)c3c2-c2ccc(OC)cc2)cc1	i	i	40	i	i	i	42
CCN(C(=O)C1CCCN1S(=O)(=O)c1ccc2c(c1)n(C)c(=O)c(=O)n2C)c1ccccc1 (stereo not given)	i	i	i	i	i	i	nt
O=C(O)c1ccc(-c2nc(-c3ccccc3)c(-c3ccccc3)[nH]2)cc1	i	i	i	i	i	i	nt
O=[N+]([O-])c1ccc2oc(C(O)c3cccc(Cl)c3)cc2c1 (stereo not given)	i	i	44	i	i	i	43
Cc1ccc(NC(=O)COC(=O)c2nn(C)c(=O)c3ccccc23)cc1F	i	nt	i	i	nt	i	nt
O=C(N=Nc1ccc(NOC(=O)c2ccccc2Br)cc1)c1ccccc1O	i	i	50	i	i	nt	37
CCCCOc1ccc(S(=O)(=O)NNC(=O)C2Cc3c(ccc4ccccc34)O2)cc1 (stereo not given)	i	i	45	i	i	nt	i
COCC(=O)Nc1c(C(=O)Nc2ccc3c(c2)OCO3)oc2ccccc12	i	i	i	i	i	i	nt
Cc1ccc(Sc2oc(/C=N/n3cnnc3)cc2Br)cc1	i	i	45.8	i	i	i	i
Cc1ccc(C2CC(=O)C=C(Nc3ccc(Cl)cc3)C2)cc1 (stereo not given)	i	i	i	i	i	i	nt
CCOC(=O)c1ccc(S(=O)(=O)N2CCN(C3CC(=O)N(c4ccccc4C(F)(F)F)C3=O)CC2)cc1 (stereo not given)	i	nt	i	i	nt	i	nt
CCOc1ccc2oc(C(=O)N(CCOC)c3c(N)n(CC(C)C)c(=O)[nH]c3=O)c(C)c2c1	i	nt	i	i	nt	i	nt
CCOc1ccc(N(Cc2cc3ccc(C)cc3[nH]c2=O)S(=O)(=O)c2ccccc2)cc1	i	i	42	i	i	i	i
CC1CCN(CCC(=O)Nc2ccc(F)c(F)c2)CC1	i	i	i	i	i	i	nt
Cc1cccc(NC(=O)CSCC(=O)Nc2sccc2C#N)c1	i	i	i	i	i	i	nt
CCCc1cc(C(=O)Nc2cccc([N+](=O)[O-])c2)cs1	i	i	41.3	i	i	i	30.9
